# Reference: PubChem BioAssay (NCATS)
# Inconclusive results are not listed. Where a call stands in place of a potency, no number is given. Active and inactive are the calls of the source. The call rests on the fitted dose curve; in most records, active means well fitted inhibition curve with a large enough effect; inconclusive means small, poorly fitted or top-dose-only effect; inactive means flat fitted curve, though single readings scatter.
# Test system: CP329
# Experiment: qHTS profiling for inhibitors of Plasmodium falciparum proliferation (AID 504749); further: nearly all actives have a fitted effect of over 60% in size
# Settings: P. falciparum in erythrocytes, SYBR Green DNA, 72 h; series mostly up to 28.7 µM
# Procedure, shortened: (§1)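 P. falciparum-infected erythrocytes (0.3% parasitemia, 2.5% hematocrit final) were exposed to compounds for 72 h at 37 C in 5% CO2, then lysed with SYBR Green buffer overnight at room temperature; parasite DNA fluorescence was normalized to artemisinin and DMSO controls.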
# Potency means the concentration at half of the fitted maximal effect.
row,Compound,Potency
1,CC1=C(/C=C/C(C)=C/C=C/C(C)=C/C=C/C=C(C)/C=C/C=C(C)/C=C/C2=C(C)C(=O)CCC2(C)C)C(C)(C)CCC1=O,inactive
2,CCCCC(CC)COC(=O)CC(C(=O)OCC(CC)CCCC)S(=O)(=O)O (stereo unspecified),inactive
3,O=S(=O)(O)c1cc(O)c2c(N=Nc3ccc(Nc4ccccc4)c4c(S(=O)(=O)O)cccc34)cc(S(=O)(=O)O)cc2c1,inactive

# Test system: CP335
# Experiment: as above
# Settings: P. falciparum in erythrocytes, SYBR Green DNA, 72 h; series mostly up to 28.7 µM
# Procedure, shortened: as §1
row,Compound,Potency
1,CC[C@@]1(O)C(=O)OCc2c1cc1n(c2=O)Cc2cc3c([N+](=O)[O-])cccc3nc2-1,4.78 µM (active)
2,CCCCCCOc1ccc(C(=N)N(CCCC)CCCC)c2ccccc12,8.49 µM (active)
3,Cc1cn([C@H]2C[C@H](O)[C@@H](CO)O2)c(=O)[nH]c1=O,inactive
4,CC(C)=O,inactive
5,CCOC(=O)C1=C(C)NC(C)=C(C(=O)OCC)C1c1ccccc1C=CC(=O)OC(C)(C)C,10.7 µM (active)
6,CN1C(=O)CN2CCc3ccccc3C2c2cc(Cl)ccc21 (stereo unspecified),inactive
7,COC(=O)C1=C(C#N)NC(C)=C(C(=O)OC(C)C)C1c1cccc([N+](=O)[O-])c1 (stereo unspecified),8.49 µM (active)
8,CC(C)N=c1cc2n(-c3ccc(Cl)cc3)c3ccccc3nc-2cc1Nc1ccc(Cl)cc1,1.81 µM (active)
9,NC1C2CN(c3nc4c(cc3F)c(=O)c(C(=O)O)cn4-c3ccc(F)cc3F)CC12 (stereo unspecified),6.01 µM (active)
10,CC1=C(/C=C/C(C)=C/C=C/C(C)=C/C=C/C=C(C)/C=C/C=C(C)/C=C/C2=C(C)C(=O)CCC2(C)C)C(C)(C)CCC1=O,inactive
11,CCCCC(CC)COC(=O)CC(C(=O)OCC(CC)CCCC)S(=O)(=O)O (stereo unspecified),inactive
12,O=S(=O)(O)c1cc(O)c2c(N=Nc3ccc(Nc4ccccc4)c4c(S(=O)(=O)O)cccc34)cc(S(=O)(=O)O)cc2c1,inactive

# Test system: DFO2036
# Experiment: as above
# Settings: P. falciparum in erythrocytes, SYBR Green DNA, 72 h; series mostly up to 28.7 µM
# Procedure, shortened: as §1
row,Compound,Potency
1,O=C(Nc1cccc(C(F)(F)F)c1)c1cc(Br)cc(Br)c1O,10 µM (active)
2,CC[C@@]1(O)C(=O)OCc2c1cc1n(c2=O)Cc2cc3c([N+](=O)[O-])cccc3nc2-1,5.01 µM (active)
3,CN=C(NC#N)Nc1ccc(C2=NNC(=O)C[C@@H]2C)cc1,inactive
4,CCCCCC(CC)COC(=O)CC(C(=O)OCC(CC)CCCC)S(=O)(=O)O (stereo unspecified),inactive
5,Cc1cn([C@H]2C[C@H](O)[C@@H](CO)O2)c(=O)[nH]c1=O,inactive
6,CN(C)CCCN1c2ccccc2C(C)(C)c2ccccc21,inactive
7,O=CCCCC=O,inactive
8,CC(C)=O,inactive
9,O=C(O)c1cc(=O)c2c3nc4ccccc4oc-3cc(=O)c2[nH]1,inactive
10,CCOC(=O)C1=C(C)NC(C)=C(C(=O)OCC)C1c1ccccc1C=CC(=O)OC(C)(C)C,11.2 µM (active)
11,CN1C(=O)CN2CCc3ccccc3C2c2cc(Cl)ccc21 (stereo unspecified),inactive
12,COC(=O)C1=C(C#N)NC(C)=C(C(=O)OC(C)C)C1c1cccc([N+](=O)[O-])c1 (stereo unspecified),12.6 µM (active)
13,CC(C)N=c1cc2n(-c3ccc(Cl)cc3)c3ccccc3nc-2cc1Nc1ccc(Cl)cc1,inactive
14,CCOC(=O)C1=CC2(CC)CCCN3CCc4c(n1c1ccccc41)C32 (stereo unspecified),11.2 µM (active)
15,CC1=C(/C=C/C(C)=C/C=C/C(C)=C/C=C/C=C(C)/C=C/C=C(C)/C=C/C2=C(C)C(=O)CCC2(C)C)C(C)(C)CCC1=O,inactive
16,COC(=O)[C@H]1[C@H]2CC3c4[nH]c5ccccc5c4CCN3C[C@@H]2CC[C@@H]1O (stereo partly specified),inactive
